Assay outcomes from PubChem BioAssay.
Many of the other results were omitted from the sample, so hits are more common in it than they were.
12-LOX inh: ALOX12 (human) lipoxygenase inhibition | P18054 | purified 12hLO, xylenol orange hydroperoxide absorbance | Potency, µM (titrated, usually from 108 µM), for the others: at the highest dose activity change, negative = inhibition, most hits filed as inhibitors | 1.1% of 580,000 active; further: on the % scale 0 is the no-effect control and ±100 the full control effect
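Purified human 12hLO (150 nM final) in 25 mM Hepes, 0.01% Triton X-100, pH 7.0 was preincubated 15 min at room temperature with compound. Then 40 uM arachidonic acid was added, 30 min. Hydroperoxide was read by Fe-XO absorbance ratio 573/405 nm.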
G9a inh: blocks human histone lysine methyltransferase G9a; Q96KQ7; G9a H3K9 monomethylation, AlphaScreen, 2 h; Potency, µM (top dose mostly 102 µM), for the others: at the highest dose activity, negative = inhibition, hits mostly inhibitors; 8.8% of 350,000 active; AID 504332; further: on the % scale 0 is the no-effect control and ±100 the full control effect; nearly all actives have a fitted effect of over 75% in size
Target sequence (Q96KQ7 913-1193 limits assumed): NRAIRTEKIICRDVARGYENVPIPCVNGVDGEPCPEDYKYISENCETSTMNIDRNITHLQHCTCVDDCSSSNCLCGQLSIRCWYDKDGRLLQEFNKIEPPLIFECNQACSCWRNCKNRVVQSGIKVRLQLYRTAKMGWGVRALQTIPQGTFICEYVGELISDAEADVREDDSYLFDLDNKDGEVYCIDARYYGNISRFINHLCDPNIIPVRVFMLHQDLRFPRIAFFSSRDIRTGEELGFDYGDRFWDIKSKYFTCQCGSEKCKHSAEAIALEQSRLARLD
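Signal arises when biotinylated H3K9 peptide, once monomethylated, bridges streptavidin donor and antibody-captured acceptor beads. Enzyme at 20 nM was preincubated 15 min with test compounds; peptide 500 nM and SAM 20 uM then reacted for 2 h.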
Glioma ERSR ind: ER stress response induction in glioma. U87-MG GRP78 promoter luciferase reporter, 16 h. Potency, µM, without a hit: top-dose activation, usual class: activators. 0.02% of 420,000 active; further: series mostly up to about 76 µM; % of control where 0% means no effect; nearly all actives have a fitted effect of over 35% in size
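ERSR induction read as luciferase luminescence (Bright-Glo, 10 min at room temperature) in stably transfected human U87-MG glioma cells exposed to compounds for 16 h, using GRP78 as sensor.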
Sfp PPTase inh: inhibitors of Bacillus subtilis Sfp phosphopantetheinyl transferase | Q9F4F7 | Biochemical Sfp PPTase activity, qHTS | Potency, µM, inactives show largest response in the series, negative = inhibition, hits mostly inhibitors | 3.5% of 310,000 active | AID 1490;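 further: the enzyme is Sfp with the accession as filed and its product quenches rhodamine fluorescence; 0% = enzyme reaction without inhibitor and -100% = no enzyme wells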
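After 15 min at room temperature with compound, 15 nM Sfp received 5 uM rhodamine-CoA plus 12.5 uM BHQ-2-ybbR (50 mM Hepes pH 7.6, 10 mM MgCl2). Rate came from the fluorescence difference over 30 min, ex 525/em 598 nm.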
VDR inh: vitamin D3 receptor (human) inhibition; AID 504847; VDR-SRC2-3 peptide fluorescence polarization, 2 h; P11473; 0.93% of 400,000 active; Potency, µM, for the others: max response, negative = inhibition, hits mostly inhibitors; further: on the % scale 0 is the no-effect control and ±100 the full control effect
Target sequence (P11473 whole entry, looked up): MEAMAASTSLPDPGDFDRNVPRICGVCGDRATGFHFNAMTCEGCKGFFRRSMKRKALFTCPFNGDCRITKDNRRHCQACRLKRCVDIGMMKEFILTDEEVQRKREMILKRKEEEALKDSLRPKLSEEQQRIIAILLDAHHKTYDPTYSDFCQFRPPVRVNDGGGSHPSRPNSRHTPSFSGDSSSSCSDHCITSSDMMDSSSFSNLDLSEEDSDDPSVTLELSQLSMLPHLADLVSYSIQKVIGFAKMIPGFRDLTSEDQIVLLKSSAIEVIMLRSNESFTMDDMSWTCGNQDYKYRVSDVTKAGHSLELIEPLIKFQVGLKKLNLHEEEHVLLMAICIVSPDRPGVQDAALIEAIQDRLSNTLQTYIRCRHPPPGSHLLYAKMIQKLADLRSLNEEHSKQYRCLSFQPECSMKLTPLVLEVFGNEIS
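The screen uses fluorescence polarization to detect compounds that interfere with recruitment of the SRC2-3 coactivator peptide to VDR; plates are read after 2 h at room temperature.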
* hit, by the source's call; ? = inconclusive; nt = not tested or not shown; [ ] = another dose, or the depositor's remark. The call rests on the fitted dose curve; in most records, active means well fitted curve in the direction sought with a large enough effect; inconclusive means small, poorly fitted or top-dose-only effect, or another doubt; inactive means no such curve, though single readings can be large; an effect the other way counts as inactive or inconclusive. Potency means the concentration at half of the fitted maximal effect.

SMILES	12-LOX inh	G9a inh	Glioma ERSR ind	Sfp PPTase inh	VDR inh
N#Cc1c(NCCCO)nc(NCc2ccccc2)c2c1CCN(Cc1ccccc1)C2	?	40µM*	-3%	-26%	11%
COc1cc2c(cc1OC)-c1c(c(C(=O)N3CCC(C(N)=O)CC3)nn1-c1cccc(Cl)c1)C2	7%	nt	nt	nt	nt
CN1C(=O)N(CC(=O)N2CCN(S(=O)(=O)Cc3ccccc3)CC2)C(=O)C12CCCCC2	2%	56µM*	-4%	nt	-5%
CCCOc1nc2ccccc2nc1N1CCC(C(N)=O)CC1	-9%	nt	nt	nt	nt
COC(=O)c1sccc1NC(=O)CN1CCN(c2ccc(F)cc2)CC1	-21%	45µM*	-8%	-12%	2%
CCCN(CC1CC1)C(=O)CCC1CCN(S(=O)(=O)c2ccccc2)CC1	37%	nt	nt	nt	nt
Cc1ccc2c(c1)c1c3n2CC(=C2C(=O)OC(C)(C)OC2=O)NC3CCC1 (configuration not stated)	11µM*	?	3%	-56%	-18%
Fc1ccc(-[n+]2nc(Nc3ccccc3)sc2-c2ccc(OCc3ccccc3)cc2)cc1	40µM*	nt	-3%	-19%	5%
CN(CCN1CCOCC1)C(=O)CC1C(=O)NCCN1Cc1ccccc1C(F)(F)F (configuration not stated)	-23%	45µM*	-3%	10%	3%
COCCNC(=S)NN(c1ccccc1)c1ccccc1	-19%	28µM*	0%	?	-13%
N=c1c2c(-c3ccccc3)c(-c3ccccc3)n(Cc3ccco3)c2ncn1CCCn1ccnc1	3%	?	-7%	-7%	9%
CCN1CCN(c2ccc(NC(=O)c3ccc(S(=O)(=O)NCc4ccco4)cc3)cc2)CC1	-15%	nt	nt	nt	nt
Cc1cccc(CN2CCN(c3nc4c(c(=O)[nH]c(=O)n4C)n3CCc3ccccc3)CC2)c1	-15%	nt	nt	nt	nt
Cc1ccccc1-c1cc(C(=O)N2CCOCC2)c2ccccc2n1	2%	nt	nt	nt	nt
COc1ccc(C(=O)Oc2ccc(C(c3c(C)[nH][nH]c3=O)c3c(C)[nH][nH]c3=O)cc2OC)cc1	-30%	-32%[59 µM]	0%	nt	?
CCCNC(=O)/C=C/c1ccc(C(C)C)cc1	?	14%[59 µM]	8%	10%	2%
Cc1ccc(CNC(=O)c2cc3c(C)nn(C)c3s2)cc1	-22%	nt	nt	nt	nt
CCc1c(C)sc(NC(=O)c2cccs2)c1C#N	?	13µM*	-1%	?	-9%
Cc1oc(C(=O)O)cc1CSCc1cc(C(=O)O)c(C)o1	?	14µM*	0%	20µM*	-11%
CC(C)(C)c1ccc(-c2cc3ccccn3c2)cc1	22µM*	nt	nt	nt	nt
Cc1nnc(SCC(=O)N2CC(=O)Nc3ccccc32)n1Cc1ccccc1	50%	-38%	-3%	2%	1%
O=C(NN=C1CCCC1)c1nc(-c2ccccc2)n(-c2ccccc2)n1	73%	nt	nt	nt	nt
CCOc1ccccc1CNC(=O)c1nnn2cc(C)[nH]c(=O)c12	35%	nt	nt	nt	nt
COc1ccc(-n2c(CNC(=O)COc3ccc(Cl)cc3Cl)n[nH]c2=S)cc1	?	7.9µM*	-4%	1%	4%
CCn1c2ccccc2c2nnc(SCCN3CCOCC3)nc21	-49%	0%[0.501 µM]	0%	?	-16%
SMILES	12-LOX inh	G9a inh	Glioma ERSR ind	Sfp PPTase inh	VDR inh
CCN(Cc1ccco1)C(=O)c1cc2cc(Br)ccc2[nH]1	18µM*	nt	nt	nt	nt
O=C(NC(=S)NN1CCCCC1c1cccnc1)c1ccc(Cl)cc1Cl (configuration not stated)	46%	71µM*	-3%	10%	0%
COCc1cc(C)n(CC(=O)Nc2cc(C(F)(F)F)ccc2Cl)c(=O)c1C#N	-21%	nt	nt	nt	nt
COc1ccc(Cn2c(=S)[nH]c3ccccc32)cc1	45µM*	1.8µM*	5%	-15%	6%
COCCCN1C(=O)C(=O)/C(=C(/O)c2ccc(OC(C)C)cc2)C1c1ccncc1 (configuration not stated)	?	45µM*	-3%	14%	-4%
CC(C)NC(=O)C(C)Sc1nnc(NC2CC2)s1 (configuration not stated)	-2%	nt	nt	nt	nt
CC(C)(C)NC(=O)C(c1ccco1)N(C(=O)c1csnn1)c1ccccc1 (configuration not stated)	-1%	0%[12.7 µM]	-2%	3%	-1%
O=C(c1coc(=O)c(Br)c1)N1CCCc2ccccc21	7.1µM*	18µM*	-3%	79µM*	7%
COc1cccc2c(C)nc(Nc3nc(CSc4nnc(C)s4)cc(=O)[nH]3)nc12	37%	-21%[12.7 µM]	-7%	7%	79µM*
COc1ccc(C(=O)O)cc1S(=O)(=O)Nc1cc(Cl)ccc1Cl	21%	nt	nt	nt	nt
CCC1(c2ccc(Cl)cc2)NC(=S)N(c2ccc(C)cc2)N1 (configuration not stated)	28µM*	28µM*	7%	?	79µM*
CN(C)c1ccc(N/C=C/C(=O)c2ccco2)cc1	?	7.1µM*	0%	56µM*	89µM*
CC(C)CNC(=O)C(C)SCc1ccccc1 (configuration not stated)	16%	nt	nt	nt	nt
CCCCn1c(N)c(N(CCOC)C(=O)C2CCCN(C(=O)c3ccc(Cl)cc3)C2)c(=O)[nH]c1=O (configuration not stated)	-39%	28µM*	-3%	nt	9%
CN(C(=O)Nc1ccc(Cl)cc1)C(c1ccc(Cl)cc1)c1nccn1C (configuration not stated)	-30%	nt	nt	nt	nt
Cc1cc(C)n(Cc2ccc(C(=O)Nc3ccc(Br)cc3C)o2)n1	35µM*	3%[59 µM]	-3%	5%	-3%
O=C1C(c2ccccc2)=S=C2C=Cc3ccccc3N12	22µM*	nt	nt	nt	nt
C#CCOCCOCCOCCNc1nc(N2CCN(C(=O)Cn3cc(CCCCN)nn3)CC2)nc(N2CCN(C(=O)Cn3cc(CC(C)O)nn3)CC2)n1 (configuration not stated)	?	50µM*	-4%	-9%	0%
COc1ccc(-c2coc3cc(OCc4ccccc4C)ccc3c2=O)cc1	20%	nt	nt	nt	nt
O=S(=O)(Nc1ccc(N=Nc2ccc(O)c3ccccc23)cc1)c1ccccc1	?	?	-5%	?	-2%
COc1ccc(Cl)cc1NC(=O)CSC1=NN2CCCC(=O)N=C2S1	-14%	6%	-3%	17%	-5%
Cn1c2c(c3ccccc31)CN(C(=O)Nc1ccccc1F)CC2	161%	nt	nt	nt	nt
O=C(N/N=C\c1ccc([N+](=O)[O-])o1)C1COc2ccccc2O1 (configuration not stated)	-15%	56µM*	0%	-1%	-3%
CCN(Cc1ccccc1)C(=O)CSc1ncn[nH]1	?	45µM*	-3%	-10%	-17%
CCc1ccc2c(COC(=O)c3cc(S(=O)(=O)N(C)C)ccc3NCCO)cc(=O)oc2c1	-57%	nt	nt	nt	nt
SMILES	12-LOX inh	G9a inh	Glioma ERSR ind	Sfp PPTase inh	VDR inh
COc1ccccc1N1CCN(CCc2n[nH]c(=S)n2-c2ccccc2)CC1	?	?	2%	-11%	34%
CCOc1nc2ccccc2cc1/C=C/C(=O)O	-10%	50µM*	-4%	12%	-7%
O=C(CN1CCCN(S(=O)(=O)c2ccc(F)cc2)CC1)Nc1c(Cl)cccc1Cl	11%	-12%	-5%	-5%	-10%
CCc1ccccc1N(C(C)=O)c1nc(COc2ccccc2C(N)=O)cs1	15%	nt	nt	nt	nt
NC(=O)C1CCN(C(=O)c2cccc(S(=O)(=O)N3CCc4ccccc4C3)c2)CC1	1%	-12%	-4%	14%	-15%
CN(Cc1ccc(Br)cc1)C(=O)c1cc2ccccc2[nH]1	4%	nt	nt	nt	nt
C/C(CC1CC(C)OC1=O)=N\NC(N)=S (configuration not stated)	-3%	35µM*	-3%	25µM*	10%
Cc1cc(C(=O)N2CCC3(CC2)CC(CC(=O)NCc2ccccc2)CCO3)n[nH]1 (configuration not stated)	26%	nt	nt	nt	nt
O=C(NCCNc1ccc2ccccc2n1)Nc1cccc2ccccc12	19%	nt	nt	nt	nt
N=C1S/C(=C\c2ccc(-c3cccc(Cl)c3)o2)C(=O)N1c1nccs1	-24%	3.5µM*	-2%	35µM*	-4%
O=C(CNCC1CCCO1)Nc1ccccc1N1CCOCC1 (configuration not stated)	?	13µM*	-4%	?	-4%
O=C(NN1C(=O)/C(=C/C=C/c2ccccc2)SC1=S)c1ccncc1	?	45µM*	-3%	-29%	?
